Experimental data published in PubChem BioAssay AID1159580 (chemical genetic matrix, 2015).
Where “and” joins values, the source holds several entries; their conditions need not be identical. Identical values can stand only once. About 2,000 (36%) of roughly 5,500 compounds were called active. About 18% were inconclusive and are not listed. Cut-off read from the data, not from the text of the source: active = normalized growth mostly below about 0.91 (no sharp cut-off); inconclusive = no clear call, values can overlap the other calls; inactive = mostly above about 0.92. This is one part of the list.

Assay: chemical genetic growth profiling, strain panel (AID 1159580);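 note: tested at 20 µM; growth read once vehicle control cultures reached saturation at 30 °C; 1 = growth at the plate median or of vehicle wells; lower values mean less growth of the strain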
Conditions: S. cerevisiae deletion strains, growth OD
[1] = locus YAL040C, strain CLN3, stronger effect = lower value
[2] = locus YDR363W, strain ESC2, stronger effect = lower value
[3] = locus YER002W, strain NOP16, stronger effect = lower value
[4] = locus YJR075W, strain HOC1, stronger effect = lower value
[5] = locus YNL153C, strain GIM3, stronger effect = lower value
[6] = locus YNL175C, strain NOP13, stronger effect = lower value
[7] = locus YNL197C, strain WHI3, stronger effect = lower value
[8] = locus YNL224C, strain SQS1, stronger effect = lower value
[9] = locus YNL322C, strain KRE1, stronger effect = lower value
[10] = locus YOR083W, strain WHI5 (second series), stronger effect = lower value

Measured: normalized growth

CN(C)CCCN1c2ccccc2Sc2ccc(Cl)cc21
active: locus YAL021C, strain ccr4, stronger effect = lower value 0.0773 | locus YAL026C, strain drs2, stronger effect = lower value 0.0621 | locus YAL030W, strain snc1, stronger effect = lower value 0.0722 | locus YBL061C, strain skt5, stronger effect = lower value 0.0759 | locus YBR009C, strain hhf1, stronger effect = lower value 0.0662 | locus YBR021W, strain FUR4, stronger effect = lower value 0.612 | locus YBR023C, strain chs3, stronger effect = lower value 0.0864 | locus YBR171W, strain sec66, stronger effect = lower value 0.351 | locus YBR231C, strain swc5, stronger effect = lower value 0.0709 | locus YBR279W, strain paf1, stronger effect = lower value 0.165 | locus YCL011C, strain gbp2, stronger effect = lower value 0.068 | locus YCL016C, strain dcc1, stronger effect = lower value 0.165 | locus YCL069W, strain vba3, stronger effect = lower value 0.131 | locus YCR088W, strain abp1, stronger effect = lower value 0.0794 | locus YDL035C, strain GPR1, stronger effect = lower value 0.853 | locus YDL040C, strain nat1, stronger effect = lower value 0.14 | locus YDR001C, strain nth1, stronger effect = lower value 0.119 | locus YDR069C, strain doa4, stronger effect = lower value 0.0779 | locus YDR159W, strain sac3, stronger effect = lower value 0.274 | locus YDR162C, strain NBP2, stronger effect = lower value 0.599 | locus YDR195W, strain ref2 0.155 | locus YDR297W, strain sur2, stronger effect = lower value 0.0894 | locus YDR334W, strain swr1, stronger effect = lower value 0.0746 | locus YDR335W, strain msn5, stronger effect = lower value 0.158 | locus YDR392W, strain spt3, stronger effect = lower value 0.351 | locus YEL003W, strain gim4, stronger effect = lower value 0.0681 | locus YEL037C, strain rad23, stronger effect = lower value 0.0964 | locus YEL061C, strain CIN8 (second series), stronger effect = lower value 0.4 | locus YER015W, strain faa2, stronger effect = lower value 0.111 | locus YER016W, strain bim1, stronger effect = lower value 0.102 | locus YFR010W, strain ubp6, stronger effect = lower value 0.111 | locus YGL167C, strain pmr1, stronger effect = lower value 0.562 | locus YGL173C, strain kem1, stronger effect = lower value 0.501 | locus YGL227W, strain vid30, stronger effect = lower value 0.103 | locus YGL253W, strain hxk2, stronger effect = lower value 0.0994 | locus YHR013C, strain ard1, stronger effect = lower value 0.513 | locus YHR027C, strain rpn1, stronger effect = lower value 0.082 | locus YHR142W, strain chs7, stronger effect = lower value 0.116 | locus YJL092W, strain hpr5, stronger effect = lower value 0.0961 | locus YJL095W, strain BCK1 (second series), stronger effect = lower value 0.0651 | locus YJL115W, strain asf1, stronger effect = lower value 0.183 | locus YJL129C, strain trk1, stronger effect = lower value 0.159 | locus YJL154C, strain vps35, stronger effect = lower value 0.0684 | locus YJL164C, strain tpk1, stronger effect = lower value 0.0728 | locus YJL166W, strain qcr8, stronger effect = lower value 0.0785 | locus YKL160W, strain elf1, stronger effect = lower value 0.229 | locus YKR026C, strain gcn3, stronger effect = lower value 0.151 | locus YKR091W, strain srl3, stronger effect = lower value 0.0828 | locus YLL001W, strain dnm1, stronger effect = lower value 0.11 | locus YLL026W, stronger effect = lower value 0.0697 | locus YLL041C, strain sdh2, stronger effect = lower value 0.0922 | locus YLR027C, strain aat2, stronger effect = lower value 0.0702 | locus YLR039C, strain RIC1, stronger effect = lower value 1.67 [resistant] | locus YLR221C, strain rsa3, stronger effect = lower value 0.11 | locus YLR258W, strain gsy2, stronger effect = lower value 0.0787 | locus YLR262C, strain YPT6 (second series), stronger effect = lower value 0.165 | locus YLR262C, strain YPT6, stronger effect = lower value 1.54 [resistant] | locus YLR320W, strain mms22, stronger effect = lower value 0.181 | locus YLR342W, strain FKS1 (second series), stronger effect = lower value 0.746 | locus YLR342W, strain FKS1, stronger effect = lower value 0.0779 | locus YLR357W, strain rsc2, stronger effect = lower value 0.18 | locus YLR370C, strain arc18, stronger effect = lower value 0.067 | locus YLR384C, strain iki3, stronger effect = lower value 0.102 | locus YLR418C, strain cdc73, stronger effect = lower value 0.804 | locus YML120C, strain ndi1, stronger effect = lower value 0.082 | locus YMR058W, strain fet3, stronger effect = lower value 0.0939 | locus YMR125W, strain sto1, stronger effect = lower value 0.0861 | locus YMR129W, stronger effect = lower value 0.0771 | locus YMR205C, strain PFK2, stronger effect = lower value 0.719 | locus YMR231W, strain pep5, stronger effect = lower value 0.0725 | locus YNL071W, strain lat1, stronger effect = lower value 0.218 | [5] 0.86 and 0.732 | locus YNL209W, strain ssb2, stronger effect = lower value 0.101 | locus YNL248C, strain rpa49, stronger effect = lower value 0.461 | locus YNR049C, strain mso1, stronger effect = lower value 0.0933 | locus YOR001W, strain rrp6, stronger effect = lower value 0.143 | locus YOR070C, strain gyp1, stronger effect = lower value 0.0696 | locus YOR080W, strain dia2, stronger effect = lower value 0.18 | locus YOR083W, strain WHI5, stronger effect = lower value 0.0877 | locus YOR106W, strain vam3, stronger effect = lower value 0.0702 | locus YOR265W, strain rbl2, stronger effect = lower value 0.0766 | locus YOR270C, strain vph1, stronger effect = lower value 0.331 | locus YOR290C, strain snf2, stronger effect = lower value 0.122 | locus YPL051W, strain arl3, stronger effect = lower value 0.229 | locus YPL078C, strain atp4, stronger effect = lower value 0.586 | locus YPL106C, strain sse1, stronger effect = lower value 0.109 | locus YPL240C, strain hsp82, stronger effect = lower value 0.0839
inactive: [1] 0.992 | locus YBR229C, strain ROT2, stronger effect = lower value 1.01 | locus YCL029C, strain bik1, stronger effect = lower value 1.03 | locus YDL005C, strain med2, stronger effect = lower value 1.01 | locus YDL074C, strain BRE1, stronger effect = lower value 0.87 | locus YDL101C, strain DUN1, stronger effect = lower value 0.992 | locus YDL185W, strain tfp1, stronger effect = lower value 1.01 | locus YDL192W, strain arf1, stronger effect = lower value 1.01 | locus YDR101C, strain arx1, stronger effect = lower value 0.98 | locus YDR137W, strain rgp1, stronger effect = lower value 0.903 | locus YDR318W, strain mcm21, stronger effect = lower value 0.999 | [2] 0.953 | locus YDR388W, stronger effect = lower value 0.98 | locus YDR502C, strain sam2, stronger effect = lower value 0.974 | locus YEL061C, strain CIN8, stronger effect = lower value 0.983 | [3] 0.972 | locus YER110C, stronger effect = lower value 1.04 | locus YER111C, strain swi4, stronger effect = lower value 0.977 | locus YER155C, strain BEM2 (second series), stronger effect = lower value 1.12 | locus YER155C, strain BEM2, stronger effect = lower value 1.02 | locus YER167W, strain BCK2, stronger effect = lower value 1.01 | locus YGL078C, strain dbp3, stronger effect = lower value 1.01 | locus YGL086W, strain mad1, stronger effect = lower value 0.936 | locus YGL240W, strain doc1, stronger effect = lower value 0.92 | locus YGL248W, strain PDE1, stronger effect = lower value 0.994 | locus YGR078C, strain PAC10, stronger effect = lower value 0.889 and 0.997 | locus YGR135W, strain pre9, stronger effect = lower value 0.913 | locus YGR252W, strain gcn5, stronger effect = lower value 0.78 | locus YHR030C, strain SLT2, stronger effect = lower value 0.948 and 0.983 | locus YHR079C, strain IRE1 (second series), stronger effect = lower value 1.01 | locus YHR079C, strain IRE1, stronger effect = lower value 0.984 | locus YHR094C, strain hxt1, stronger effect = lower value 1 | locus YHR129C, strain ARP1, stronger effect = lower value 1 | locus YHR200W, strain rpn10, stronger effect = lower value 1.01 | locus YIL066C, strain RNR3, stronger effect = lower value 0.936 | locus YIL073C, strain SPO22, stronger effect = lower value 0.979 | locus YIL125W, strain kgd1, stronger effect = lower value 1 | locus YIR030C, strain dcg1, stronger effect = lower value 1.02 | locus YJL134W, strain LCB3, stronger effect = lower value 0.998 | locus YJL168C, strain set2, stronger effect = lower value 1.01 | locus YJL187C, strain SWE1 (second series), stronger effect = lower value 0.949 | locus YJR043C, strain POL32, stronger effect = lower value 1.02 | locus YJR066W, strain TOR1, stronger effect = lower value 0.974 | [4] 0.933 | locus YKL009W, strain mrt4, stronger effect = lower value 1.02 | locus YKL068W, stronger effect = lower value 1.01 | locus YKL085W, strain MDH1 (second series), stronger effect = lower value 0.975 | locus YKL085W, strain MDH1, stronger effect = lower value 0.975 | locus YKL190W, strain CNB1, stronger effect = lower value 0.949 | locus YKR001C, strain vps1, stronger effect = lower value 0.919 | locus YLR058C, strain SHM2, stronger effect = lower value 0.986 | locus YLR102C, strain apc9, stronger effect = lower value 1 | locus YLR113W, strain HOG1, stronger effect = lower value 0.982 | locus YLR268W, strain sec22, stronger effect = lower value 1.01 | locus YLR330W, strain CHS5, stronger effect = lower value 1 | locus YLR371W, strain rom2, stronger effect = lower value 1.01 | locus YML016C, strain PPZ1, stronger effect = lower value 1 | locus YML032C, strain rad52, stronger effect = lower value 0.964 | locus YML124C, strain tub3, stronger effect = lower value 1.01 | locus YMR078C, strain ctf18, stronger effect = lower value 1.01 | locus YMR223W, strain ubp8, stronger effect = lower value 0.958 | locus YMR263W, strain SAP30, stronger effect = lower value 0.955 | locus YMR307W, strain GAS1, stronger effect = lower value 1.02 | locus YNL067W, strain RPL9B, stronger effect = lower value 0.993 | [6] 0.967 | locus YNL183C, strain NPR1, stronger effect = lower value 0.917 | [7] 0.98 | [8] 0.984 | locus YNL233W, strain BNI4, stronger effect = lower value 0.937 | locus YNL250W, strain rad50, stronger effect = lower value 1.02 | locus YNL271C, strain bni1, stronger effect = lower value 1.01 | locus YNL298W, strain CLA4, stronger effect = lower value 1.02 | locus YNL307C, strain MCK1, stronger effect = lower value 1.01 | locus YNL322C, strain KRE1 (second series), stronger effect = lower value 1.07 | [9] 0.974 | locus YNR052C, strain pop2, stronger effect = lower value 0.94 | locus YOL006C, strain TOP1, stronger effect = lower value 0.733 | locus YOL012C, strain htz1 0.856 | locus YOL147C, strain pex11, stronger effect = lower value 1.02 | locus YOR061W, strain CKA2, stronger effect = lower value 0.948 | locus YOR069W, strain VPS5, stronger effect = lower value 1 | [10] 0.935 | locus YOR136W, strain idh2, stronger effect = lower value 1.03 | locus YOR144C, strain elg1, stronger effect = lower value 1.01 | locus YOR184W, strain ser1, stronger effect = lower value 1.04 | locus YOR231W, strain MKK1, stronger effect = lower value 0.986 | locus YOR316C, strain cot1, stronger effect = lower value 1 | locus YPL241C, strain CIN2, stronger effect = lower value 0.988 and 0.985 | locus YPL256C, strain CLN2, stronger effect = lower value 0.97 | locus YPR119W, strain clb2, stronger effect = lower value 1.01 | locus YPR141C, strain kar3, stronger effect = lower value 1.02 | locus YPR163C, strain tif3, stronger effect = lower value 0.988 | locus YPR167C, strain met16, stronger effect = lower value 1.02 | strain wtn01, stronger effect = lower value 0.969
0.739 (active) and 0.979 (inactive): locus YJL095W, strain BCK1, stronger effect = lower value

CCC(=O)c1ccc2c(c1)N(CCCN(C)C)c1ccccc1S2
inactive: [1] 0.997 | locus YCL061C, strain MRC1 (second series), stronger effect = lower value 1 | locus YDR150W, strain NUM1, stronger effect = lower value 1.01 | [2] 1.02 | [3] 1.01 | locus YGR229C, strain SMI1, stronger effect = lower value 0.986 | [4] 0.985 | [5] 1.16 | [6] 1.02 | [7] 1.05 | [8] 1.07 | [9] 0.971 | [10] 1 | locus YPL055C, strain LGE1, stronger effect = lower value 0.988
